From PubChem BioAssay AID1241 (SRMLSC, 2008)
Among all 1,200 compounds or so, about 840 (70%) were called active. No rule for the calls is given here. So high a share suggests a set chosen from earlier hits. The list is a sample of the results. Potency and affinity values are given separately.

Assay: NF-kB promoter reporter activators, neuronal cells, dose response, cell-based, SH-SY5Y, luciferase (AID 1241)
Details: series mostly up to 30 µM

Fold induction over control, inactive:
Oc1ccc(-c2csc(Nc3ncccn3)n2)cc1O
CC(C)(C)c1ccc(OCCn2ccccc2=O)cc1
COc1ccc2oc(C(=O)c3ccccc3)c(N)c2c1
COc1ccc2[nH]c(-c3cccc(F)c3)cc(=O)c2c1
COc1ccc(C(=S)Nc2ccc(N(C)C)cc2)cc1
Cc1nc(-c2ccccc2)sc1-c1ccnn1C
Nc1ccccc1C#Cc1ccccc1
CCOC(=O)c1c(C)oc2c1c(C(c1cccnc1)N1CCCCC1)c(O)c1ccccc12 (stereo not given)
O=C(Nc1ccc(Cl)cc1F)c1ccccc1Br
CCOC(=O)c1cnc(SCCc2ccccc2)nc1N
O=C(O)c1cccc(N=NN2CCCCCC2)c1
O=C(O)c1cc(N/N=C/C=C/c2ccccc2)ccc1Cl
COc1ccccc1OCCN1CSC(=S)N(C)C1
CC(C)(C)c1ccc(/C=N/Nc2cccc(C(=O)O)c2)cc1
O=C(O)/C=C\C(=O)Nc1ccccc1C#Cc1ccc(Br)cc1
Cc1ccccc1Nc1nc2ccccc2s1
N=c1c(C(=O)NCc2ccccc2)cc2c(=O)n3ccccc3nc2n1Cc1ccco1
O=C(/C=C/Nc1cccc([N+](=O)[O-])c1)c1cccs1
CCOc1ccc(NC(=O)c2ccccc2O)cc1
Cc1ccc(C(=O)N/N=C2\CCc3ccccc32)c(C)c1
CCCSc1nsc(NC(=O)CCC)n1
S=C(c1ccc(-c2ccc(Br)cc2)o1)N1CCCCC1
Nc1ncn(CC(=O)c2ccccc2)n1
CCc1ccc(C(=O)NC(=S)Nc2ccc3c(c2)OCCO3)cc1
COc1ccc(-c2nnc(SC(C)C(=O)Nc3cccc(Cl)c3)o2)cc1 (stereo not given)
Cc1ccc(C(=O)/C=C/Nc2cccc([N+](=O)[O-])c2)o1
Cc1ccc(C(=O)CCNc2ccc(F)c(Cl)c2)o1
COc1cccc(-c2noc(-c3cccnc3)n2)c1
Cc1[nH]n(C(N)=S)c(=O)c1N=Nc1ccc2ccccc2c1
Cc1nn(-c2ccccc2)c(N)c1N=Nc1ccccc1
Nc1nc(Nc2cccc(F)c2)nc2ccccc12
COc1ccc(C2=NN(C(C#N)c3ccc(OC)c(OC)c3)C(c3ccccc3)C2)cc1 (stereo not given)
Cc1cc2nc(-c3cccnc3SCC(=O)NCc3ccco3)[nH]c2cc1C
COc1cc(/C=C/C(=O)CC(=O)/C=C/c2ccc(O)c(OC)c2)ccc1O
COC(=O)CCCSc1nccn1-c1ccccc1
Cc1ccc(/C=C/C(=O)Nc2ccccc2C(N)=O)cc1
O=C(/C=C/Sc1ccccc1)c1ccc(Cl)cc1
CC(=Nc1cccc(C)c1)c1sc2ccccc2c1O
Oc1ccc(-c2csc(-c3ccccc3)n2)cc1O
COC(=O)c1cc(-c2c(C)nn(-c3ccccc3)c2C)n[nH]1
Cc1ccc(C(=O)Nc2cccc(C(=O)O)c2)cc1
O=C(NCCn1ccc2ccccc21)c1ccc2c(c1)OCO2
COc1ccc(C(=O)Nc2cccc(OC)c2)cc1
O=C(NC1CCCC1)c1cc(-c2cccs2)on1
N/C(=N\OC(=O)c1ccc2c(c1)OCO2)c1ccc(Cl)cc1
O/N=C/c1ccc(OCc2ccccc2)c(Br)c1
Cc1ccc(COc2ccc(/C=N/O)cc2)cc1
O=C(NCCc1ccccc1)c1cc(-c2ccco2)on1
O=C(CCSc1ccc(Cl)cc1)Nc1cccnc1
COc1ccc(/C(N)=N/OC(=O)CSc2ccccc2)cc1
Cc1ccc(O)c(/C=N/NC(=O)c2[nH]ncc2Br)c1
CCCc1noc(-c2ccc(-c3ccccc3)cc2)n1
CCOC(=O)c1c(C)[nH]c(C(=O)Nc2ccc3c(c2)OCO3)c1C
CCOC(=O)c1c(NC(=O)CC(C)C)sc(C(C)=O)c1C
CCOC(=O)c1cc(C(=O)Nc2ccccc2F)nn1C
CC(=O)Nc1ccc(N=Nc2ccccc2)cc1
COc1cccc(C(=O)Oc2ccccc2/C=C\C(=O)c2cc3ccccc3o2)c1
O=C(/C(=C/c1ccc(Cl)cc1)c1nc2ccccc2[nH]1)c1ccccc1
COc1ccc2cc(CCNC(=O)c3cccs3)c(=O)[nH]c2c1
CCOC(=O)C1=C(c2ccccc2)O/C(=C(/C#N)C(F)(F)F)S1
COc1ccc(-c2cnn3c(N)c(S(=O)(=O)C(C)(C)C)cnc23)cc1
CCc1nc2ccc(C(=O)O)cc2nc1CC
Cc1ccc(-c2nc3ccccc3s2)cc1NC(=S)NC(=O)c1ccccc1
CCOc1ccc(NC(=O)c2nsc(Cl)c2Cl)cc1
O=C(OCC(=O)N1CCOCC1)c1ccccc1Cc1ccccc1
CC(C)(C)c1ccc(NC(=O)Nc2ccc(OCC(=O)N3CCOCC3)cc2)cc1
CCc1ccc(NC(=O)c2ccc3ncsc3c2)cc1
CCc1ccc(NC(=O)c2cc(C(C)C)on2)cc1
Cc1nc2ccc(NC(=O)Cc3ccccc3F)cc2s1
O=C(O)c1ccc(-c2nc(-c3ccc(Cl)cc3)cs2)cc1
O=C(c1ccccc1)c1cnc(-c2ccccc2)s1
Oc1ccc2c(c1)oc1cc(O)ccc12
CN=c1scc(C)n1/N=C/c1cc(Br)c(O)c(Br)c1
COc1ccc(C(=O)OCCc2ccc(O)cc2)cc1
O=C(OCC(F)(F)F)c1cccc(COc2ccc3ccccc3c2)c1
COc1ccc(OCc2cccc(C(=O)Nn3cc([N+](=O)[O-])cn3)c2)cc1
O=C(COC(=O)C1CCCCC1)Nc1ccc([N+](=O)[O-])cc1
Cc1cccn2cc(-c3ccc(Cl)cc3)nc12
Cc1ccc(Nc2n[nH]c(C)c2[N+](=O)[O-])c(C)c1
CC(=O)c1cc(NC(=O)c2ccccc2)c(=O)oc1C
CCOC(=O)c1sc(NC(=O)c2ccccc2OC)nc1C
Cc1ccn2cc(CSc3ccccc3)nc2c1
CCSc1nnc(NC(=O)c2ccc(C)cc2)s1
Cc1nc(N2CCCCC2)c2c(-c3cccs3)csc2n1
Cc1ccc(-c2cc(-c3ccccc3C)[nH]n2)c(O)c1
Cc1ccc(C(=O)Oc2oc(-c3ccco3)nc2C=Nc2ccc(Cl)cc2)cc1
O=c1[nH]c(-c2ccco2)nc2sc3c(c12)CCCC3
c1ccc(-c2ccc(-c3nc(-c4cccnc4)no3)cc2)cc1
CC(=O)Nc1ccc2oc(-c3ccccc3)nc2c1
C=CCSC(=C(C#N)C#N)c1cc2c([nH]1)CCCC2
Cc1ccc(-n2c(C)cc(C(=O)CSc3nncs3)c2C)cc1
Cc1ccc(C(=O)/C=C/c2cn(CN3CCN(C)CC3)c3ccccc23)cc1
OCCC1CN(Cc2ccc3nsnc3c2)CCN1C1CCCC1 (stereo not given)
C/C(=N\O)c1sc(-c2ccccc2)nc1C
C/C(=N\OC(=O)NC(C)C)c1sc(-c2ccc(Cl)cc2)nc1C
Cc1ccc(Nc2nc3ccccc3[nH]2)nc1
Cc1ccc2c(c1)C(=NC1CCCCC1)c1cc3ccccc3nc1-2
CCOC(=O)c1cc(C(=O)Nc2cccc(C)c2)nn1C
Cc1ccccc1C(=O)Nc1cccc(NC(=O)Cn2cnc3c(=O)n(C)c(=O)n(C)c32)c1
CCc1ccc(NC(=O)c2onc(C)c2Cl)cc1
Cc1ccc(/C(N)=N/OC(=O)c2ccc(F)cc2)cc1
COc1ccccc1C(=O)O/N=C(\N)c1ccc(Cl)cc1
N/C(=N\OC(=O)c1ccccc1Cl)c1cccnc1
N/C(=N\OC(=O)c1ccc(Br)cc1)c1ccccc1
Cc1cc(/C=N/NC(N)=S)c(C)n1-c1ccc(Cl)c(Cl)c1
COc1cccc(C(=O)Nc2ccc(C3CC3(Cl)Cl)cc2)c1 (stereo not given)
Cc1onc(-c2c(F)cccc2Cl)c1C(=O)OCn1nnc2ccccc2c1=O
COc1c(Cl)cc(Cl)cc1/C=C/C(=O)c1ccc(NC(=O)c2cccs2)cc1
Cc1ccc(Nc2n[nH]c(C)c2[N+](=O)[O-])cc1C
Oc1cccc2ccc(/C=C/c3c(F)cccc3Cl)nc12
COc1cc(NC(=O)CSc2nc3ccccc3cc2C)c(C(=O)O)cc1OC
O=C(CCc1nnc(CCCc2ccccc2)o1)NC(C1CC1)C1CC1
N/C(=N\OC(=O)COc1cc(Cl)c(Cl)cc1Cl)c1ccccn1
N/C(=N\OC(=O)Cc1cccc2ccccc12)c1ccccn1
N#Cc1cc2ccccc2nc1SCc1ccccn1
Fc1ccc(-n2nnc(-c3cccnc3Cl)n2)cc1
Clc1ncccc1-c1nnn(-c2ccccc2)n1
Cc1csc(NC(=O)NC2(C(F)(F)F)Oc3ccccc3O2)n1
CC(C)c1ccc(NC(=O)c2csnn2)cc1
CC(=O)Nc1ccc(N=Nc2ccc(O)cc2)cc1
Cc1ccc(NC(=O)Nc2ccc3c(c2)nc(C)n3C)cc1
COc1ccc(NC(=O)c2noc3c2CCCCC3)cc1
CS(=O)(=O)c1ccc(C(=O)OCc2nnc(-c3ccc(Cl)cc3)o2)cc1[N+](=O)[O-]
Cc1nn(C)cc1/C=C/C(=O)c1cccs1
COc1ccc(/C=C/C(=O)c2ccccc2)c(OC)c1
